Assay outcomes: PubChem, several laboratories
Anthrax LF prot – Bacillus anthracis LF protease inhibitors, primary screen, biochemical, multiplex microsphere, MLPCN library | Lethal factor (Bacillus anthracis), P15917 | multiplex microsphere protease cleavage assay | inhibition, % at 10 µM | 0.12% of 360,000 active; further: plate controls were buffer without enzyme for full effect and enzyme alone for no effect
Target sequence (P15917 whole entry, looked up): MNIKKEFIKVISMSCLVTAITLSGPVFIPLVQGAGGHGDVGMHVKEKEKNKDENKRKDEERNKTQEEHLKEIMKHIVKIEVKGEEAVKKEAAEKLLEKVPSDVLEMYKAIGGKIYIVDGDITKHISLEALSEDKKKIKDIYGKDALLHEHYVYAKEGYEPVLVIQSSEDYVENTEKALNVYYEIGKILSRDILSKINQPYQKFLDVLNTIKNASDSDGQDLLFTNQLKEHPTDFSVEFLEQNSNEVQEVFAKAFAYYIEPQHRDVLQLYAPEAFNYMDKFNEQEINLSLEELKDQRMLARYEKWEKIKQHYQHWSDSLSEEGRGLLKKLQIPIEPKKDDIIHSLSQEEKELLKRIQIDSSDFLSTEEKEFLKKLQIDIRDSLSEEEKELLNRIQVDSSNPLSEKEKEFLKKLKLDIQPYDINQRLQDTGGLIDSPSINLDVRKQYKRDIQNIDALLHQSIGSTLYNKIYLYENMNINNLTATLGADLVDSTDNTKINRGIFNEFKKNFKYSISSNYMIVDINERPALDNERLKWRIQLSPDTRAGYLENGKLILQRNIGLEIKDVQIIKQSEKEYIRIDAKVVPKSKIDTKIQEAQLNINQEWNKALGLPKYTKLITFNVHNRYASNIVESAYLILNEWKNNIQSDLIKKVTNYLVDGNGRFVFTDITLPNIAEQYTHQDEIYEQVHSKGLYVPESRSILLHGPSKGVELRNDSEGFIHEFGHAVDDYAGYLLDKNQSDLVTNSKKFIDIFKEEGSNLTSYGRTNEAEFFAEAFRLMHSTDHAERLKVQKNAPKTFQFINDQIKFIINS
Autofluor counter – compound fluorescence in toxin protease inhibitor counterscreen | 3.1% of 360,000 active | AID 624483 | fluorescence intensity (test concentration not listed) | compound autofluorescence counterscreen, microsphere flow cytometry; stronger effect = higher value; in the data active means fluorescence intensity above about 16000; inconclusive means no clear call, values can overlap the other calls
BoNT A protease – BoNT/A light chain protease inhibitors, primary screen, biochemical, flow cytometry, MLPCN library; inhibition, % at 10 µM; 0.17% of 360,000 active; multiplex microsphere protease substrate cleavage; Botulinum neurotoxin type A light chain protease (Clostridium botulinum A str. ATCC 3502); AID 588499, 2011; further: plate controls were buffer without enzyme for full effect and enzyme alone for no effect
BoNT F protease – BoNT/F light chain protease inhibitors, primary screen, biochemical, flow cytometry, MLPCN library. Multiplex microsphere protease cleavage assay. inhibition, % at 10 µM. 0.22% of 360,000 active. AID 588497, 2011; in the data active means inhibition above about 35%, passing the limit was not always enough; inconclusive means no clear call, values can overlap the other calls; further: plate controls were buffer without enzyme for full effect and enzyme alone for no effect
TcdB GH inh – TcdB glycohydrolase inhibitors, primary screen, biochemical, single point, plate reader; Toxin B (Clostridioides difficile), P18177; 0.24% of 350,000 active; inhibition, % at 9.99 µM; TcdB glycohydrolase enzymatic assay; in the data active means inhibition above about 10%
* = called active by the depositor. Shown is part of a subset that was picked to be rich in hits. Unless noted, no stated cut-off is given here; in the data, active means inhibition above about 30%; inconclusive means no clear call, values can overlap the other calls; inactive means below that.

What do the screens show for `Cc1nc2ccccn2c1C(=O)N/N=C/c1cc(C)n(-c2ccc(Br)cc2)c1C`?
Anthrax LF prot: -6.0; Autofluor counter: 23974*; BoNT A protease: -4.0; BoNT F protease: -7.8

Results for COc1cccc(C(=O)Nc2ccc3c(c2)C(=O)N(C)[C@@H]2CC[C@H](CC(=O)NCCCN4CCOCC4)O[C@@H]2CO3)c1 ?
TcdB GH inh: 12.4*

What do the screens show for `CCS(=O)(=O)N1N=C(c2cccc(NS(C)(=O)=O)c2)CC1c1ccc(C)cc1` (stereo unspecified)?
Anthrax LF prot: 16.9; Autofluor counter: 21472*; BoNT A protease: 26.4; BoNT F protease: -1.1; TcdB GH inh: 1.9

How did Brc1ccc(-c2nc(-c3ccccc3)no2)o1 do in these assays?
Anthrax LF prot: -1.4; Autofluor counter: 22544*; BoNT A protease: 2.2; BoNT F protease: 1.7

Results for CCOC(=O)c1c(NC(=O)CN2CCOCC2)sc(C(=O)NC)c1C ?
Anthrax LF prot: 0.4; Autofluor counter: 22110*; BoNT A protease: -0.7; BoNT F protease: -2.7

How did CC1CCCN(Cc2c(O)ccc3c(=O)c(-c4nc5ccccc5s4)c(N)oc23)C1 (stereo unspecified) do in these assays?
Anthrax LF prot: -3.9; Autofluor counter: 25322*; BoNT A protease: inconclusive; BoNT F protease: -10.2

How did CCCCCOC(=O)c1c(N)n(CCOC)c2nc3ccccc3nc12 do in these assays?
Anthrax LF prot: 0.8; Autofluor counter: 20661*; BoNT A protease: 0.6; BoNT F protease: -1.7

Results for O=C(C[C@H]1CC[C@H]2[C@@H](COC[C@H](O)CN2Cc2cccc(C(F)(F)F)c2)O1)NCCc1ccccc1 ?
TcdB GH inh: -9.7

What do the screens show for `CO[C@@H]1CN(C)C(=O)c2cc(NC(=O)CC(F)(F)F)ccc2OC[C@H](C)N(CC2CC2)C[C@H]1C`?
TcdB GH inh: -0.8

Results for Cc1ccc(NC(=O)N/C=C/c2ccco2)cc1 ?
Anthrax LF prot: -0.6; Autofluor counter: 22171*; BoNT A protease: 1.0; BoNT F protease: 3.8

How did C[C@H]1CCCCO[C@H](CN(C)Cc2ccc(C(=O)O)cc2)[C@@H](C)CN([C@@H](C)CO)C(=O)c2cc(NS(=O)(=O)c3ccc(F)cc3)ccc2O1 do in these assays?
TcdB GH inh: -0.2

Results for Cc1ccc(C(C(=O)NC2CCCCC2)N(C(=O)c2csnn2)C2CCCC2)o1 (stereo unspecified) ?
Anthrax LF prot: -2.8; Autofluor counter: 22165*; BoNT A protease: 0.7; BoNT F protease: -0.3; TcdB GH inh: 0.0

How did COc1ccc(NC(=O)CN(C)C(C)C(=O)N2CCCCC2)cc1 (stereo unspecified) do in these assays?
Anthrax LF prot: -2.6; Autofluor counter: 21556*; BoNT A protease: 1.4; BoNT F protease: 4.9

Results for COc1cccc(CN2[C@@H](CO)[C@@H]3c4ccccc4N(C(=O)CC(F)(F)F)C[C@@H]32)c1 ?
TcdB GH inh: -1.4

How did O=C(Nc1ccccc1)NC1CS(=O)(=O)CC1O (stereo unspecified) do in these assays?
Anthrax LF prot: 0.8; Autofluor counter: 22098*; BoNT A protease: -0.5; BoNT F protease: -2.1

How did Cc1ccc(C)c(Cn2c(=O)n(CCCC(=O)NCc3ccco3)c(=O)c3sccc32)c1 do in these assays?
Anthrax LF prot: -3.9; Autofluor counter: 3168; BoNT A protease: -1.1; BoNT F protease: -28.5

Results for COc1ccc(Cc2nnc(SCC(=O)NC(C)c3ccccc3)o2)cc1 (stereo unspecified) ?
Anthrax LF prot: 0.7; Autofluor counter: 22651*; BoNT A protease: 1.6; BoNT F protease: 0.9

What do the screens show for `COc1cc(Br)c(S(=O)(=O)Nc2c(C)n(C)n(-c3ccccc3)c2=O)cc1OC`?
Anthrax LF prot: 2.2; Autofluor counter: 21059*; BoNT A protease: -1.3; BoNT F protease: -3.5

What do the screens show for `CCOC(=O)C1CCCN(Cc2cc(Br)c(OC)cc2OC)C1` (stereo unspecified)?
Anthrax LF prot: -1.4; Autofluor counter: 22833*; BoNT A protease: -0.1; BoNT F protease: -0.3

What do the screens show for `CC(C)C12NC(=O)NC(=O)N1CCS2` (stereo unspecified)?
Anthrax LF prot: -7.0; Autofluor counter: 2926; BoNT A protease: -0.5; BoNT F protease: -3.3; TcdB GH inh: 10.1*

Results for Cc1cc2ncc(-c3ccccc3)nc2cc1C ?
Anthrax LF prot: -7.1; Autofluor counter: 3576; BoNT A protease: 0.9; BoNT F protease: 0.8; TcdB GH inh: 0.2

How did O=C(Nc1ccc(F)cc1)N1C[C@@H]2[C@H](c3ccccc31)[C@@H](CO)N2C(=O)c1ccccc1F do in these assays?
TcdB GH inh: -6.6

Results for O=C(O)C1(c2ccccc2)CCN(S(=O)(=O)c2ccccc2)CC1 ?
Anthrax LF prot: -2.7; Autofluor counter: 4504; BoNT A protease: -0.5; BoNT F protease: -4.1; TcdB GH inh: 2.0

What do the screens show for `COc1cccc2c1OCC/C2=N\NC(=O)COc1ccccc1C`?
Anthrax LF prot: -3.2; Autofluor counter: 1897; BoNT A protease: 0.0; BoNT F protease: 1.4

How did CCCCCNCc1cccn1C do in these assays?
Anthrax LF prot: -4.7; Autofluor counter: 6142; BoNT A protease: -0.4; BoNT F protease: -0.2

How did COc1ccc(C(CNC(=O)c2cccc(S(=O)(=O)N3CCOCC3)c2)N2CCCC2)cc1 (stereo unspecified) do in these assays?
Anthrax LF prot: -0.3; Autofluor counter: 8558; BoNT A protease: -2.2; BoNT F protease: -2.2; TcdB GH inh: -1.0

What do the screens show for `C=CCNC(=S)N/N=C(\C)c1ccccn1`?
Anthrax LF prot: -2.2; Autofluor counter: 16885*; BoNT A protease: -2.4; BoNT F protease: -9.3

Results for COCC(=O)N1CC2(CCN(Cc3ccccc3)CC2)c2c([nH]c3cc(OC)ccc23)[C@H]1CO ?
TcdB GH inh: 1.1

How did Cc1nn(C)cc1NC(=O)C[C@H]1CC[C@@H]2[C@@H](COc3ccc(NC(=O)NC(C)C)cc3C(=O)N2C)O1 do in these assays?
TcdB GH inh: -1.3

How did CCOC(=O)COc1ccccc1-c1ccno1 do in these assays?
Anthrax LF prot: -3.3; Autofluor counter: 21115*; BoNT A protease: inconclusive; BoNT F protease: -7.5

What do the screens show for `O=C(O)c1ccc(COc2ccccc2Cl)cc1`?
Anthrax LF prot: -2.9; Autofluor counter: 8429; BoNT A protease: -0.8; BoNT F protease: -3.8

Results for O=S(=O)(c1ccc2ccccc2c1)N1CCN(C2CCN(Cc3ccccc3)CC2)CC1 ?
Anthrax LF prot: -0.2; Autofluor counter: 23769*; BoNT A protease: -0.9; BoNT F protease: 0.5

Results for O=C(Nc1nc2c(s1)CCCC2=O)c1cnccn1 ?
Anthrax LF prot: -1.0; Autofluor counter: 23908*; BoNT A protease: -3.6; BoNT F protease: -4.4

Results for Cc1ccc(S(=O)(=O)Nc2ccc3c(c2)C(=O)N([C@@H](C)CO)C[C@@H](C)[C@H](CN(C)C(=O)Cc2ccccc2)OCCCC[C@H](C)O3)cc1 ?
TcdB GH inh: -1.1

How did CC(C)CCNC(=O)C(c1ccco1)N(Cc1ccc(F)cc1)C(=O)c1snc(C(N)=O)c1N (stereo unspecified) do in these assays?
Anthrax LF prot: -4.7; Autofluor counter: 19358*; BoNT A protease: -0.2; BoNT F protease: -3.1
